Experimental findings from PubChem BioAssay (NCI) are described below.

Test systems include NCI-H23 lung; NCI-H226 lung; NCI-H322M lung; HOP-62 NSCLC; NCI-H460 lung; HOP-92 NSCLC; NCI-H522 lung; A549/ATCC NSCLC; 786-0 renal; COLO 205 colon; DU-145 prostate; K-562 leukemia; MALME-3M melanoma; MDA-MB-231 breast; RXF 393 renal; SF-268 CNS; SF-295 CNS; SF-539 CNS; UACC-257 melanoma; M14 melanoma.
Assay in all cases: NCI-60 one-dose screen, 48 h (100 = growth as untreated, 0 = no growth, -100 = all killed)
What all share (settings): 10 µM unless noted

Compounds without any hit were thinned out: in the full panel of roughly 83,000, 20% have a hit.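 Compound tested at a single concentration for 48 hours in 96-well plates; a percent growth value below 10 was scored as active.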 A number with no mark means an inactive call. Calls of active or inactive are those of the source.

`C[C@]12CCc3nc(Nc4ccccc4)sc3C1=CC[C@@H]1[C@@H]2CC[C@]2(C)/C(=N/NC(N)=S)CC[C@@H]12`: the growth in the experiment with NCI-H23 lung was 59.7%; in the experiment with NCI-H226 lung it was 15.6%; in the experiment with NCI-H322M lung it was 81.9%; in the experiment with HOP-62 NSCLC, 68.2%; in the experiment with NCI-H460 lung it was 70.3%; with HOP-92 NSCLC it was 85.4%. Moreover, the growth in the experiment on NCI-H522 lung is 32.5%; with A549/ATCC NSCLC, 43.1%; with 786-0 renal it was -49.8% (active); in the experiment with COLO 205 colon it was 58.1%; in the experiment with DU-145 prostate it was 36.3%; in the experiment with K-562 leukemia, 9.46% (active). For the same compound, the growth was 69.5% with MALME-3M melanoma; 56.3% with MDA-MB-231 breast; -8.56% (active) with RXF 393 renal; 49.3% in the experiment with SF-268 CNS; 21.2% in the experiment on SF-295 CNS; 37.3% in the experiment with SF-539 CNS. For the same compound, the growth in the experiment with UACC-257 melanoma is 67.9%; in the experiment with M14 melanoma it was 73.1%.

As to `CCN(CCNc1ccc(C)c2sc3cc(Cl)ccc3c(=O)c12)CC(C)O` (stereo not given), the growth is 92.9% with NCI-H23 lung; 134% in the experiment on NCI-H226 lung; 95.9% in the experiment on NCI-H322M lung; 76% in the experiment on HOP-62 NSCLC; 3.16% (active) in the experiment with NCI-H460 lung; 29.8% in the experiment with HOP-92 NSCLC. Also, the growth was 28.3% with NCI-H522 lung; 34.7% with A549/ATCC NSCLC; 41.9% with 786-0 renal; -34% (active) in the experiment on COLO 205 colon; 82.5% with DU-145 prostate; 3.01% (active) in the experiment on K-562 leukemia. Besides, the growth was 82.1% in the experiment with MALME-3M melanoma; -11.8% (active) in the experiment on MDA-MB-231 breast; -39.2% (active) in the experiment with RXF 393 renal; 82.8% in the experiment with SF-268 CNS; 97.3% in the experiment with SF-295 CNS; 59.4% in the experiment with SF-539 CNS. The growth is -61.1% (active) with UACC-257 melanoma and -50.5% (active) with M14 melanoma.

Consider `O=C(CSc1nc2ccc([N+](=O)[O-])cc2[nH]1)Nc1cccc(Cl)c1`, for which the growth in the experiment on NCI-H23 lung was -2.48% (active); in the experiment on NCI-H226 lung it was 12.9%; in the experiment on NCI-H322M lung it was 62.4%; in the experiment with HOP-62 NSCLC, 35%; with NCI-H460 lung it was 25.3%; with HOP-92 NSCLC, -27.9% (active). Further, the growth with NCI-H522 lung is 4.64% (active); in the experiment on A549/ATCC NSCLC, 28.9%; in the experiment with 786-0 renal it was 28.6%; with COLO 205 colon, 26.4%; with DU-145 prostate, 36.3%; in the experiment on K-562 leukemia it was 16.4%. In addition, the growth in the experiment with MALME-3M melanoma was 2.51% (active); in the experiment with MDA-MB-231 breast it was 41.1%; in the experiment on RXF 393 renal, 44.5%; in the experiment on SF-268 CNS, 24.3%; in the experiment with SF-295 CNS it was 21.7%; in the experiment with SF-539 CNS, 45.2%. Moreover, the figures for the growth in the experiment with UACC-257 melanoma and in the experiment with M14 melanoma were 15% and 29.4%, respectively.

On to `N#C/C(C(=O)c1ccccc1)=C1/C(=O)Nc2ccc(Br)cc21`, for which the growth was 94.4% with NCI-H23 lung; 96.6% in the experiment on NCI-H226 lung; 101% in the experiment with NCI-H322M lung; 84.1% in the experiment on HOP-62 NSCLC; 105% with NCI-H460 lung; 109% in the experiment on HOP-92 NSCLC. In addition, the growth was 99.1% with NCI-H522 lung; 104% with A549/ATCC NSCLC; 101% in the experiment with 786-0 renal; 113% in the experiment on COLO 205 colon; 108% in the experiment on DU-145 prostate; 91.3% in the experiment on K-562 leukemia. The growth in the experiment on MALME-3M melanoma is 96.7%; in the experiment with MDA-MB-231 breast, 95.5%; in the experiment on RXF 393 renal, 111%; with SF-268 CNS it was 103%; in the experiment with SF-295 CNS, 100%; in the experiment with SF-539 CNS it was 94.7%. Moreover, the growth in the experiment on UACC-257 melanoma is 97.9%; in the experiment on M14 melanoma it was 107%.

For the compound `O=C1CC(c2ccccc2)Cc2nc3ccc(Cl)cc3cc21` (stereo not given), the growth in the experiment with NCI-H23 lung is 36.4%; in the experiment with NCI-H226 lung it was 20.8%; with NCI-H322M lung, 39.8%; in the experiment on HOP-62 NSCLC, 35.9%; with NCI-H460 lung, 3.33% (active); in the experiment on HOP-92 NSCLC, 39.3%. Also, the growth in the experiment with NCI-H522 lung was 3.02% (active); in the experiment on A549/ATCC NSCLC, 23.3%; with 786-0 renal, 37.6%; in the experiment with COLO 205 colon, -31.7% (active); in the experiment with DU-145 prostate it was 0.185% (active); in the experiment with K-562 leukemia it was 6.83% (active). Also, the growth in the experiment with MALME-3M melanoma is 34%; in the experiment on MDA-MB-231 breast it was 19.5%; in the experiment on RXF 393 renal, 21.8%; with SF-268 CNS, 45.2%; in the experiment with SF-295 CNS, -3.44% (active); in the experiment with SF-539 CNS it was -12% (active). Besides, the growth with UACC-257 melanoma was 69.1%; with M14 melanoma it was 8.98% (active).

On to `O=C(Nc1ccc(Cl)c(C(F)(F)F)c1)Nc1ccc(-c2cccnc2)cc1N1CCC(CO)CC1`, for which the growth in the experiment on NCI-H23 lung is 38.4%; in the experiment with NCI-H226 lung, 53.4%; with NCI-H322M lung, 54.8%; in the experiment with HOP-62 NSCLC, 47.5%; with NCI-H460 lung, 18.5%; in the experiment on HOP-92 NSCLC, 34.5%. The growth in the experiment on NCI-H522 lung is 20.2%; in the experiment with A549/ATCC NSCLC, 22.2%; in the experiment with 786-0 renal, 15.6%; in the experiment on COLO 205 colon, -26.6% (active); in the experiment on DU-145 prostate, 53.2%; in the experiment with K-562 leukemia, 15.1%. The growth in the experiment on MALME-3M melanoma is 43.1%; in the experiment on MDA-MB-231 breast, -17.5% (active); with RXF 393 renal, 26.2%; in the experiment with SF-268 CNS, 47.6%; in the experiment on SF-295 CNS, 17.8%; in the experiment on SF-539 CNS, 18.9%. Besides, the growth in the experiment on UACC-257 melanoma was 40.2%; with M14 melanoma it was 24.1%.

For the compound `Cn1cc(-c2noc(-c3cn(C)c4ncc(F)cc34)n2)c2cc(Br)ccc21`, the growth in the experiment with NCI-H23 lung is 79.9%; with NCI-H226 lung it was 98.7%; in the experiment with NCI-H322M lung, 53.7%; in the experiment with HOP-62 NSCLC, 67.8%; in the experiment with NCI-H460 lung it was 22.8%; in the experiment on HOP-92 NSCLC, 81.1%. Besides, the growth in the experiment on NCI-H522 lung was 74.8%; in the experiment on A549/ATCC NSCLC it was 45.2%; in the experiment with 786-0 renal, 49.4%; in the experiment on COLO 205 colon it was 77.9%; with DU-145 prostate it was 84.6%; with K-562 leukemia it was 86.6%. The growth is 57.5% in the experiment with MALME-3M melanoma; 60.8% in the experiment on MDA-MB-231 breast; 90.9% in the experiment on RXF 393 renal; 76.1% in the experiment on SF-268 CNS; 84.6% in the experiment on SF-295 CNS; 71.3% in the experiment on SF-539 CNS. Also, the figures for the growth with UACC-257 melanoma and in the experiment on M14 melanoma were 98.7% and 85.7%, respectively.
